From PubChem BioAssay (NCATS) come the findings set out here.

The structures appear in SMILES notation. Records with an inconclusive call do not appear. Calls of active or inactive are those of the source. Unless noted, the call rests on the fitted dose curve; in most records, active means well fitted curve in the direction sought with a large enough effect; inconclusive means small, poorly fitted or top-dose-only effect, or another doubt; inactive means no such curve, though single readings can be large; an effect the other way counts as inactive or inconclusive.

Experiment [1] can be described thus: qHTS assay for small molecule antagonists of peroxisome proliferator-activated receptor delta signaling (AID 588535; active means well fitted inhibition curve with a large enough effect in the signal ratio, with a control signal flat, not every such curve was filed as active; the % refers to the signal ratio;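 on max response: cells co-treated with a PPAR-delta agonist as stimulator during compound exposure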). The note with it: HEK293T PPARd-UAS-bla, beta-lactamase FRET ratio, 18 h; 460 nm channel. A digest of the protocol:
(§1)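 Cells were seeded at 4000 per well in assay medium containing 2% charcoal/dextran FBS and held 5 hrs at 37 C. Compounds were then added for 18 hrs. CCF4 substrate was applied for 2 hrs at room temperature before fluorescence reading.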
(In qHTS, concentration-response curves come from the screen itself.)

The target in experiment [2] is Peroxisome proliferator-activated receptor delta (Homo sapiens) (UniProt Q03181). Described as above. Conditions: HEK293T PPARd-UAS-bla, beta-lactamase FRET ratio, 18 h; series mostly up to 76.7 µM. A digest of the protocol:
as §1

Experiment [3] addresses Peroxisome proliferator-activated receptor gamma (Homo sapiens) (UniProt P37231). The experiment in a line: qHTS assay for small molecule agonists of peroxisome proliferator-activated receptor gamma signaling (AID 588536; active means well fitted curve in the direction sought with a large enough effect in the signal ratio, with a control signal flat, not every such curve was filed as active; the % refers to the signal ratio;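 further: 0% = DMSO basal wells and 100% = rosiglitazone at 2 µM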). Conditions: HEK293 PPARg-UAS-bla, beta-lactamase ratio, 16 h, percent of rosiglitazone response, DMSO as zero; series mostly up to 76.7 µM. In short, it runs like this: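 Ratiometric blue/green fluorescence (405 nm excitation; 460 and 530 nm emission) from CCF4-loaded HEK293 reporter cells serves as signal. Exposure to test compounds lasts 16 h at 37 C in medium containing 1% charcoal/dextran-treated serum.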

Experiment [4] has as its target Vitamin D3 receptor (Homo sapiens) (UniProt P11473). Description: qHTS assay for small molecule antagonists of vitamin D receptor signaling (AID 588541; calls by dose curve;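 further: receptor activated by calcitriol during compound treatment; on the % scale 0 is the no-effect control and ±100 the full control effect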). Conditions: HEK293T VDR-UAS-bla, beta-lactamase ratio, antagonist mode; series mostly up to 76.7 µM. In short, it runs like this:
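VDR-UAS-bla HEK293T cells in 2% charcoal-stripped FBS were stimulated with 1-alpha,25-dihydroxyvitamin D3 (3 nM final) plus compound for 16 h at 37 C. The beta-lactamase CCF4 readout was normalized to 50 nM agonist and DMSO, and Hill fits gave IC50.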

Experiment [5] has the same target. Description: qHTS assay for small molecule agonists of vitamin D receptor signaling (AID 588543; calls by dose curve;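 further: 0% = DMSO basal and 100% = reference agonist control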). Conditions: HEK293T VDR-UAS-bla, beta-lactamase ratio, 16 h; series mostly up to 76.8 µM. In short, it runs like this: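 VDR-UAS-bla HEK293T cells, 2000/well, 2% charcoal-stripped FBS; compound titration 16 h at 37 C; CCF4 beta-lactamase ratio read. Normalized to 50 nM 1-alpha,25-dihydroxyvitamin D3 (100%) and DMSO; Hill fit gives EC50, efficacy.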

Experiment [6] can be described thus: qHTS assay for small molecule agonists of retinoid X receptor alpha signaling (AID 588544; calls by dose curve; further: potency means the concentration at half of the fitted maximal effect;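 on activation: 0% = DMSO basal wells and 100% = reference agonist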). Conditions: HEK293T RXRa-UAS-bla, beta-lactamase reporter, 18 h; 530 nm emission.
The target of experiment [7] is Retinoic acid receptor RXR-alpha (Homo sapiens) (UniProt P19793). The experiment is described as above. Conditions: HEK293T RXRa-UAS-bla, beta-lactamase reporter, 18 h; series mostly up to 76.7 µM.
Chain of Retinoic acid receptor RXR-alpha (Homo sapiens) (P19793 whole entry, looked up): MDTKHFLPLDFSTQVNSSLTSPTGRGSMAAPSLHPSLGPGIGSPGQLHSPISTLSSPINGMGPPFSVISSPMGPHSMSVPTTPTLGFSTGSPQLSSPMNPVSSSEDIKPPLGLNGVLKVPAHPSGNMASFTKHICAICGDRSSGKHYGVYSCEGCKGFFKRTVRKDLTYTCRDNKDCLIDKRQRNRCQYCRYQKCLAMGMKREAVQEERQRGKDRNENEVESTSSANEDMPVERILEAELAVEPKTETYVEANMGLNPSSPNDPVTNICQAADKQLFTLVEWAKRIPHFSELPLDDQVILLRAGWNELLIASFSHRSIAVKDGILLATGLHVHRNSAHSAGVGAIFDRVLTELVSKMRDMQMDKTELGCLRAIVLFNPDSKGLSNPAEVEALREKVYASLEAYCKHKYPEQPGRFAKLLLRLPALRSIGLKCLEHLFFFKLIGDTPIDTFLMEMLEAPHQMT
Experiment [8] concerns the target Thyroid hormone receptor beta (Homo sapiens) (UniProt P10828). The experiment in a line: qHTS assay for small molecule agonists of thyroid hormone receptor beta signaling (AID 588545; calls by dose curve;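 further: 0% = DMSO only and 100% = 10 nM T3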). The note with it: TR-UAS-bla GripTite HEK 293, beta-lactamase ratio, agonist mode, 18 h; series mostly up to 76.7 µM. In short, it runs like this:
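Beta-lactamase reporter activity under TR response element control is measured in HEK 293 cells after 18 hrs compound exposure. Signal is ratiometric CCF4 fluorescence, 460/530 nm.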

A short description of experiment [9]: qHTS assay for small molecule antagonists of retinoid X receptor alpha signaling (AID 588546; active means well fitted inhibition curve with a large enough effect in the signal ratio, with a control signal flat, not every such curve was filed as active; the % refers to the signal ratio;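 further: cells stimulated with 9-cis-retinoic acid as agonist; on the % scale 0 is the no-effect control and ±100 the full control effect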). Conditions: HEK293T RXRa-UAS-bla, beta-lactamase ratio, antagonist mode; measured here: W530 green channel, cytotoxicity proxy. In short, it runs like this:
(§2)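 Beta-lactamase reporter inhibition, read as CCF4 fluorescence ratio (ex 405, em 460/530 nm) after 2 h at RT. HEK293T UAS-bla cells, 2500/well, were stimulated with 9-cis-RA at 500 or 100 nM final alongside test compound for 18 h at 37 C.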

The nature of experiment [10]: qHTS assay for small molecule activators of the nuclear factor-kappa B (NF-kB) signaling pathway (AID 651749; active means well fitted activation curve with a large enough effect in the signal ratio; the % refers to the signal ratio; further: % of control where 0% means no effect). Conditions: NF-kB-bla ME-180 cells, beta-lactamase FRET ratio, 16 h; activation: stronger effect = higher value. A digest of the protocol: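 Incubation lasted 16 hr at 37C in 5% CO2 after 23 nL compound addition to ME-180 NF-kB-bla cells. Activation appears as beta-lactamase-mediated FRET loss.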

The nature of experiment [11]: qHTS assay for environmental chemicals that activate the Aryl hydrocarbon Receptor (AhR) signaling pathway (AID 651777). Further: % of control where 0% means no effect; nearly all actives have a fitted effect of over 15% in size. Conditions: 1A2-DRE human hepatoma cells, luciferase, 24 h; activation: stronger effect = higher value. A digest of the protocol: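 Following a 24 hr incubation with test chemicals at 37 C and 5% CO2, 1A2-DRE human hepatoma cells received One-Glo reagent; after 30 min at room temperature, luciferase output reflected CYP1A2 induction via AhR.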

Experiment [12] in a line: qHTS assay for small molecule agonists of the antioxidant response element (ARE) signaling pathway measured by Nrf2-dependant transcriptional activity (AID 720636; active means well fitted curve in the direction sought with a large enough effect in the repeat runs; an effect the other way counts as inactive or inconclusive;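 further: HepG2 cells with an ARE-driven luciferase reporter; % of control where 0% means no effect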). The note with it: ARE-luc HepG2, Nrf2 luciferase reporter, 16 h; series mostly up to 92.4 µM. In short, it runs like this:
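ONE-Glo luminescence, read 30 min after reagent addition at room temperature, reflected ARE reporter activity in HepG2 cells that had been incubated with compound for 16 hr at 37 C in 1% dialyzed FBS.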

The nature of experiment [13]: qHTS assay for small molecule agonists of the antioxidant response element (ARE) signaling pathway measured by Nrf2-dependant transcriptional activity - cell viability counter screen (AID 720653; active means well fitted curve in the direction sought with a large enough effect in the repeat runs; an effect the other way counts as inactive or inconclusive; further: on the % scale 0 is the no-effect control and ±100 the full control effect). Conditions: ARE-bla HepG2 viability, CellTiter-Glo ATP luminescence, 16 h; max response: stronger effect = lower value. In short, it runs like this:
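ARE-bla HepG2 cells treated with compounds for 16 h at 37C; this counter screen measures viability as intracellular ATP by CellTiter-Glo luminescence after 30 min at room temperature.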

Experiment [14] is described as follows: qHTS assay for cell viability of HEK293 cells (AID 743288). Further: on the % scale 0 is the no-effect control and ±100 the full control effect; nearly all actives have a fitted effect of over 50% in size. Conditions: ATP luminescence (CellTiter-Glo), 18 h; max response: stronger effect = lower value. A digest of the protocol:
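Parental HEK293 cells, 2,000 per well, preincubated at least 5 h at 37 C, then exposed to compounds in DMSO for 18 h at 37 C. Viability by CellTiter-Glo ATP luminescence after 30 min at room temperature.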

A short description of experiment [15]: qHTS assay for cell viability of the p53RE-bla HCT-116 cell line (AID 743292). Further: on the % scale 0 is the no-effect control and ±100 the full control effect; nearly all actives have a fitted effect of over 55% in size. Conditions: p53RE-bla HCT-116 viability, ATP luminescence, 16 h; series mostly up to 95 µM. A digest of the protocol: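 After plating at 4,000 cells per well and a 5 h rest at 37 C, HCT-116 cells carrying p53RE-bla received test chemicals in DMSO. Sixteen hours later at 37 C, CellTiter-Glo was added and luminescence recorded following 30 min at room temperature.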

Experiment [16] addresses Nuclear receptor subfamily 1 group I member 2 (Rattus norvegicus) (UniProt Q9R1A7). Description: qHTS assay for small molecule activators of the rat pregnane X receptor (rPXR) signaling pathway (AID 651751; call rule not given here; further: 0% is about no effect). The note with it: rPXR reporter cells, luciferase (One-Glo), 24 h.
Experiment [17] is described as follows: qHTS assay for small molecule activators of the human pregnane X receptor (PXR) signaling pathway (AID 720659; call rule not given here; further: 0% is about no effect). Conditions: DPX-2 HepG2 CYP3A4-luciferase, 24 h; series mostly up to 92.3 µM.
For experiment [18], the target named is Retinoic acid receptor RXR-alpha (Homo sapiens) (UniProt P19793). The experiment in a line: qHTS assay for small molecule antagonists of retinoid X receptor alpha signaling (AID 588546).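 Further: cells stimulated with 9-cis-retinoic acid as agonist; on the % scale 0 is the no-effect control and ±100 the full control effect.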 Conditions: HEK293T RXRa-UAS-bla, beta-lactamase ratio, antagonist mode. A digest of the protocol: as §2
Experiment [19] concerns the target Peroxisome proliferator-activated receptor alpha (Homo sapiens) (UniProt Q07869). The experiment in a line: qHTS assay for small molecule agonists of the peroxisome proliferator-activated receptor alpha (PPARalpha) signaling pathway (AID 651778). Further: % of control where 0% means no effect. Conditions: PathHunter PPARalpha complementation, chemiluminescence, 6 h; max response: stronger effect = higher value. A digest of the protocol: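 Enzyme-fragment complementation assay in which ligand-bound PPARalpha translocates and forms an active enzyme that generates chemiluminescence. Cells were plated overnight, exposed to compound for 6 hr at 37 C, and then given detection reagent for 60 min at room temperature.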

The nature of experiment [20]: qHTS assay for small molecule activators of the p53 signaling pathway (AID 651743; active means well fitted activation curve with a large enough effect in the signal ratio, not every such curve was filed as active; the % refers to the signal ratio; further: % of control where 0% means no effect). Conditions: HCT-116 p53RE-bla, beta-lactamase FRET ratio, 16 h; activation: stronger effect = higher value. In short, it runs like this: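 HCT-116 p53RE-bla, 4,000 cells/well; 5 h settle; cpd/DMSO 16 h, 37 C; LiveBLAzer B/G 2 h RT; fluorescence intensity.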

Chain of Thyroid hormone receptor beta (Homo sapiens) (P10828 whole entry, looked up): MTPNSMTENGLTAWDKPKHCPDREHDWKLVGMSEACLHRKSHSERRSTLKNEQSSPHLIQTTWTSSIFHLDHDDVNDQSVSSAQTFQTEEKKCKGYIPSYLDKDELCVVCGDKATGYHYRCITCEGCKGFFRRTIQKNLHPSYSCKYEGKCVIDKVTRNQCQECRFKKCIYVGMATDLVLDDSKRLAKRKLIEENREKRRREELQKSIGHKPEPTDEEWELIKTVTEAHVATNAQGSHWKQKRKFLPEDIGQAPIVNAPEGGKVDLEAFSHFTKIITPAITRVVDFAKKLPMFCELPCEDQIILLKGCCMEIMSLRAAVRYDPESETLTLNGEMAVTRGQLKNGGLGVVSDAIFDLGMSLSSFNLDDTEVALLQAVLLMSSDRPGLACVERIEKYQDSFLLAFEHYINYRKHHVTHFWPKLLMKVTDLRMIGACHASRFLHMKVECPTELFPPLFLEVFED
Chain of Vitamin D3 receptor (Homo sapiens) (P11473 whole entry, looked up): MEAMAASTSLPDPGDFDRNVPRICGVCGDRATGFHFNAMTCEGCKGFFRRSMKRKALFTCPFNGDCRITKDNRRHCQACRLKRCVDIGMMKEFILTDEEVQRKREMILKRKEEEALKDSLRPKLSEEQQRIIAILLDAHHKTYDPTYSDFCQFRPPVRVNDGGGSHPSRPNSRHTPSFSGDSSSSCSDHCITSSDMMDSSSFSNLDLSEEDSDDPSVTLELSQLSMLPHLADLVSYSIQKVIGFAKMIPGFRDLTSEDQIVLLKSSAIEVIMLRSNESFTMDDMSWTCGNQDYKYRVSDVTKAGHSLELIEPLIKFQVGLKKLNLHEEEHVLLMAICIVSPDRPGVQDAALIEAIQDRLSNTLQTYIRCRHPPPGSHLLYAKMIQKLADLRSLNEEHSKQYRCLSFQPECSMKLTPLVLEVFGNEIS
Chain of Peroxisome proliferator-activated receptor gamma (Homo sapiens) (P37231 whole entry, looked up): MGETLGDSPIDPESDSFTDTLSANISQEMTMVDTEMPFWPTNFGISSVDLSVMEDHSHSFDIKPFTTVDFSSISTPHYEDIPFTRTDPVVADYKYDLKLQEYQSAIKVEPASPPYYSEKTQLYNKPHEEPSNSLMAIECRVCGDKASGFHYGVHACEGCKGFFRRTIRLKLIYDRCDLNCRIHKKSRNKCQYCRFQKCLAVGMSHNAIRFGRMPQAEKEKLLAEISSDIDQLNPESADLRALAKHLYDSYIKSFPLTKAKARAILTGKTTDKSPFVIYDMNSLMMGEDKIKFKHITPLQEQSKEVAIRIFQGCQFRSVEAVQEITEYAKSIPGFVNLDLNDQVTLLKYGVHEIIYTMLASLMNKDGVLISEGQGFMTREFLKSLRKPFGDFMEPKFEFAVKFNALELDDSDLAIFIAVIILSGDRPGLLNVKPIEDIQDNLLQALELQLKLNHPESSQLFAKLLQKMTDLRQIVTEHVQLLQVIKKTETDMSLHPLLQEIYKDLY
Chain of Peroxisome proliferator-activated receptor delta (Homo sapiens) (Q03181 whole entry, looked up): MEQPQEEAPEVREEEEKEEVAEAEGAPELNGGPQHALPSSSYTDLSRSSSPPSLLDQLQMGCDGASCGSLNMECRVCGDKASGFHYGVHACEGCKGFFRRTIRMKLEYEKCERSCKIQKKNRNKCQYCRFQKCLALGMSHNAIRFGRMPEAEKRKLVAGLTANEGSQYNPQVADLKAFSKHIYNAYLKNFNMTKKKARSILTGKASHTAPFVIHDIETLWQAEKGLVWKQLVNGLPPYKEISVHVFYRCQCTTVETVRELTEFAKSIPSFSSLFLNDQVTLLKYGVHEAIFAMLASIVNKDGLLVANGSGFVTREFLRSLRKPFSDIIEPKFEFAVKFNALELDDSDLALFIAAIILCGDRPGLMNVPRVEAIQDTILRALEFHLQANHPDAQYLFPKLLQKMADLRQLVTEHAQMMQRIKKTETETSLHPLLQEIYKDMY
Chain of Nuclear receptor subfamily 1 group I member 2 (Rattus norvegicus) (Q9R1A7 whole entry, looked up): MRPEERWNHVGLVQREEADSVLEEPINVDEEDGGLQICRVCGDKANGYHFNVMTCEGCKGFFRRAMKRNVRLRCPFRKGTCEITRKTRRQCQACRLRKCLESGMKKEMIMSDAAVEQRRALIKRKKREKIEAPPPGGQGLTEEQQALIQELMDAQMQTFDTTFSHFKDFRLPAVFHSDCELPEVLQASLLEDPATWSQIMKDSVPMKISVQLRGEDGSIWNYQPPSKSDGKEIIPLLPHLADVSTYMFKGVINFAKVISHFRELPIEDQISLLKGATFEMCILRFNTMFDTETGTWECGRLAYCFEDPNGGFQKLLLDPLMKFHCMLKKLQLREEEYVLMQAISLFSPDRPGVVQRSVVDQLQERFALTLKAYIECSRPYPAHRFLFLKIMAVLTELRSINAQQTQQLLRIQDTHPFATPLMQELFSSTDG
Chain of Peroxisome proliferator-activated receptor alpha (Homo sapiens) (Q07869 whole entry, looked up, the tested form may be a part): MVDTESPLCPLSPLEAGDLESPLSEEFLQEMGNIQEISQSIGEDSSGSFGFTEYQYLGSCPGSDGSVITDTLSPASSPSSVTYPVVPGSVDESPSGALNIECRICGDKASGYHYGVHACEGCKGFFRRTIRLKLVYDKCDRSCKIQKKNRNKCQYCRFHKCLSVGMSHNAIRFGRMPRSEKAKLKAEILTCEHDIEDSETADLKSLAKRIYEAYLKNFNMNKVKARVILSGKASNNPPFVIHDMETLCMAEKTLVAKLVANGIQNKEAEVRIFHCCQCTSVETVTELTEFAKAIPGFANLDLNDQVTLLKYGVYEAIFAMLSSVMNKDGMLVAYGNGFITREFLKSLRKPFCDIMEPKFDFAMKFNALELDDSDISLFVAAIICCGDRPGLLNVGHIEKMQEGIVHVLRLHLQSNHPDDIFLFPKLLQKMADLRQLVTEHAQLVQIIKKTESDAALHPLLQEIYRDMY

On to `CC(C)=CCC[C@@H](C)[C@H]1CC[C@@]2(C)C3=C(CC[C@]12C)[C@@]1(C)CC[C@H](O)C(C)(C)[C@@H]1CC3`, for which the max response in [1] was 37.7%; in [6] it was -27.3%; in experiment [9], 0.0546%; in experiment [13], 3.07% (inactive); in [14] it was -4.2% (inactive); in [16], 0.187% (inactive). Moreover, the Potency result in experiment [2], in experiment [4], in experiment [7], in experiment [8], in experiment [12] and in [15] was “inactive” throughout. In addition, the outcome in experiment [3], in [5] and in experiment [17] was inactive. The activation was 1.26% (inactive) in experiment [10] and 1.89% (inactive) in [11].
As to `COC(=O)C1CCC(C(=O)OC)CC1` (stereo not given), the max response in [1] is 36.1%; in [6], -4.14%; in experiment [9], -8.09%; in [18], -11.5% (inactive); in experiment [19], 3.84% (inactive); in experiment [13] it was 1.5% (inactive). Further, the max response in [14] is -13.8% (inactive); in experiment [16] it was 2.13% (inactive). In addition, the Potency entry in [2], in experiment [4], in experiment [7], in [8], in experiment [12] and in experiment [15] was “inactive” in each case. The outcome in experiment [3] and in [5] was inactive. Further, the activation in [10] was -2.67% (inactive); in experiment [11], 0.798% (inactive).
In the case of `COc1ccccc1NC(=O)CC(C)=O`, the max response in experiment [1] is 49.4%; in [9], 7.64%; in experiment [18], -16% (inactive); in [19], 0.153% (inactive); in experiment [13], 2.57% (inactive); in experiment [14], -19.2% (inactive). In addition, the max response in experiment [16] was 5.67% (inactive). Besides, the Potency result in [2], in experiment [4], in [12] and in [15] was “inactive” throughout. The result in experiment [3] and in experiment [5] was inactive. The values for the activation in experiment [20], in experiment [10] and in experiment [11] were -7.86% (inactive), -0.04% (inactive) and 6.41% (inactive), respectively.
`CC(C)CCCCCCc1ccc(OCCOCCO)cc1`: the figures for the max response in [6], in experiment [13] and in experiment [16] were -48.7%, -4.66% (inactive) and -16.1% (inactive), respectively. Besides, the Potency in experiment [7] was 3.55 µM (active). Besides, in [11], the activation was -9.42% (inactive). In experiment [12], the Potency result is “inactive”.
`CN(C)c1nc(=O)n(C2CCC(O)CC2)c(=O)n1C` (stereo not given): the max response in [1] was 20.4%; in experiment [6] it was -9.86%; in experiment [19], -3.35% (inactive); in experiment [13], 6.16% (inactive); in experiment [14] it was -7.57% (inactive); in [16] it was -1.79% (inactive). The Potency result in experiment [2], in experiment [7], in [8], in [12] and in experiment [15] was “inactive” each time. Also, the outcome in experiment [3], in experiment [5] and in experiment [17] was inactive. Further, the activation was 2.9% (inactive) in [20], -0.848% (inactive) in experiment [10] and -0.637% (inactive) in [11].
Turning to `C[Si]1(C)O[Si](C)(C)O[Si](C)(C)O[Si](C)(C)O1`, the max response in [1] is 8.31%; in experiment [9] it was 1.41%; in experiment [18], 6.05% (inactive); in [19], -0.153% (inactive); in experiment [13], 2.58% (inactive); in experiment [14], 0.965% (inactive). Also, in experiment [16], the max response is 3.43% (inactive). In addition, the Potency result in [2], in experiment [8], in [12] and in experiment [15] was “inactive” each time. For the same compound, the outcome in experiment [5] and in experiment [17] was inactive. Moreover, the figures for the activation in [20], in [10] and in experiment [11] were -2.06% (inactive), 0.122% (inactive) and -0.142% (inactive), respectively.
